From PubChem
Efflux pump mplx: inhibitors of Candida efflux pumps in yeast, primary screen, S. cerevisiae, Nile Red, multiplex. S. cerevisiae Candida pump triplex. inhibition, % at 10 µM. hit rate 0.44% among 330,000. AID 485275, 2010;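 active means plate passing quality check with inhibition over a set limit, or well fluorescence over plate mean plus 4 SD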;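 further: Nile Red retained in pooled yeast measured as flow cytometry median fluorescence; 0% = buffer negative control and 100% = Enniatin B positive control; higher means more Nile Red kept so more efflux inhibition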
NSD2 inh: NSD2 histone methyltransferase inhibitors, primary screen, biochemical, AlphaScreen, single concentration, set 2. hit rate 0.54% among 310,000. Histone-lysine N-methyltransferase NSD2 (Homo sapiens), O96028. inhibition, % at 12.5 µM. NSD2 peptide methylation, 120 min; in the data active means inhibition above about 50%
NPR1 activator: GC-A stimulated cGMP production enhancers – HEK293 GC-A cells, cGMP TR-FRET, EC30 ANP, primary screen; Atrial natriuretic peptide receptor 1 (Homo sapiens), P16066; hit rate 0.14% among 370,000; 0% at EC30 ANP, 100% saturating ANP; activation, % at 10 µM; AID 1671463, 2021; in the data active means activation above about 40%
Rce1 inhib: yeast Rce1p protease inhibitors, primary screen, biochemical, fluorescence, cell-free homogeneous. CAAX prenyl protease 2 (Saccharomyces cerevisiae (strain ATCC 204508 / S288c)), Q03530. calls only. hit rate 0.27% among 290,000. yeast membranes, quenched prenylated peptide cleavage fluorescence;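 active means fall in fluorescence gain of 50% or more versus controls, with final raw signal at or below 3038400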;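 further: plate controls were neutral control wells for no effect and wells lacking membranes for full effect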
V-ATPase pH: regulators of yeast V-ATPase proton pumping, primary screen, pHLuorin cytosolic pH fluorescence; hit rate 0.37% among 350,000; S. cerevisiae; AID 504577, 2011; response, % at 10 µM; in the data active means response mostly above about 7.3%, no sharp cut-off; inactive means mostly below about 5.4%; further: actives read high
GC-B act: human GC-B receptor activators, primary screen, HEK293 GC-B cells, cGMP TR-FRET, EC30 CNP | Atrial natriuretic peptide receptor 2 (Homo sapiens), P20594 | 0% at EC30 CNP, 100% saturating CNP | activation, % at 10 µM | hit rate 0.11% among 370,000 | AID 1920062, 2024;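 active means activation at 10 µM reaching about 35% in either raw or pattern-adjusted values, limit read from the data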
Target sequence (P20594 whole entry, looked up): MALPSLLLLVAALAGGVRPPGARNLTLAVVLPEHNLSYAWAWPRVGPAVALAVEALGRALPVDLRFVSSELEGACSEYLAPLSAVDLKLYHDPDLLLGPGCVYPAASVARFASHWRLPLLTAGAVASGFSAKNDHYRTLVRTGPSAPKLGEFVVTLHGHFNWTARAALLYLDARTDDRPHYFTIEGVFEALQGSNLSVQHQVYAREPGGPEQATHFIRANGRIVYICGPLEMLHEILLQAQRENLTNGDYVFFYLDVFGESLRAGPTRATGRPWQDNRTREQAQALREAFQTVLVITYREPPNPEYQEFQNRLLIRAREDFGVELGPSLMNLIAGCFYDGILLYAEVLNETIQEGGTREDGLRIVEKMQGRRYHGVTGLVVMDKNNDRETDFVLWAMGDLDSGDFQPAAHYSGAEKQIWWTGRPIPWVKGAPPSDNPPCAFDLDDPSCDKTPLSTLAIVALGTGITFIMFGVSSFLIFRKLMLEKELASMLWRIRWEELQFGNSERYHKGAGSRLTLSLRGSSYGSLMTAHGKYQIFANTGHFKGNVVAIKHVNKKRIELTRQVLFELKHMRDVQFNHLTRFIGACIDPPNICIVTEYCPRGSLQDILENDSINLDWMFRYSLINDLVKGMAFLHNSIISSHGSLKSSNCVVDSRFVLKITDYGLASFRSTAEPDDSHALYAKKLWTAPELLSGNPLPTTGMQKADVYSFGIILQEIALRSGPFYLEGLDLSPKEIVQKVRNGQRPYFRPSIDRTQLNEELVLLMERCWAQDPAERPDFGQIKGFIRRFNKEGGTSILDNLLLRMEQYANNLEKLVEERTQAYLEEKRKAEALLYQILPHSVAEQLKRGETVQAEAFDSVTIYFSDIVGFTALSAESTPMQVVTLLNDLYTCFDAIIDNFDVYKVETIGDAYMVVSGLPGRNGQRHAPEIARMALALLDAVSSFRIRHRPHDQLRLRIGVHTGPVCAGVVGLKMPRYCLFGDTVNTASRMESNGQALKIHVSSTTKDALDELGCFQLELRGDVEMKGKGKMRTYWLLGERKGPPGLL
* hit, by the source's call; i = inactive; . = no result given; + = active, no number. A selection: hits, their analogues and other compounds. The true share with any hit is near 1.6%.

SMILES	Efflux pump mplx	NSD2 inh	NPR1 activator	Rce1 inhib	V-ATPase pH	GC-B act
COC(=O)c1ccc(-c2ccc(CNCC(O)c3ccccc3)o2)cc1 (stereo not given)	-0.1	0.5	-1.7	+	0.7	3.0
COc1ccccc1C=NNC(=O)CSc1nc2ccccc2n1Cc1ccc(Cl)cc1	.	10.6	-2.5	.	.	-1.7
CC(C)CC(=O)Nc1ccc2oc(-c3cccnc3)nc2c1	0.0	-1.5	3.4	+	0.8	-5.9
Cc1nn(-c2ccccc2)c(N2CCCC2)c1/C=C1\N=C(c2ccc(F)cc2)OC1=O	-0.1	1.6	-26.4	i	-0.6	-9.8
Cc1ccccc1Cn1cc(CN2[C@@H](CC(C)C)COc3cccc(F)c3S2(=O)=O)nn1	.	.	-2.5	.	.	-2.0
Fc1ccc(-c2cc3nc(-c4ccccc4)cc(N4CCN(CCN5CCOCC5)CC4)n3n2)cc1	.	-13.5	-2.3	+	1.0	-8.2
COc1ccccc1CNC(=O)CCc1nnc2ccc(NCCCN3CCCC3=O)nn12	-0.1	-2.3	0.2	i	-2.2	3.5
COC(=O)[C@]12C[C@H](CC(=O)NCc3cccs3)C(=O)N(Cc3ccc4c(c3)OCO4)C1=C[C@H](C(C)C)O[C@@H]2C1CC1	.	.	-9.0	.	.	-14.0
C#CCN1CC(N(C)CCOC(=O)c2cc3ccccc3[nH]2)CS1(=O)=O (stereo not given)	.	.	-0.1	.	.	-3.4
COc1cccc(-c2cc(C(F)(F)F)n3ncc(C(=O)NCC4CCCO4)c3n2)c1 (stereo not given)	0.2	-5.1	35.2	i	-2.7	45.7*
Cc1ccc2nc(-c3ccc(NC(=O)CSc4nnc(-c5cc(C)[nH]n5)n4N)cc3)sc2c1	.	-1.6	6.1	.	.	2.4
Cc1[nH]c2ccccc2c1C(=O)c1cc(Cc2ccccc2)sc1N	.	0.6	48.3*	.	.	3.3
COc1cc(/C(C)=N/NC(=S)NC(C)C)cc(OC)c1OC	1.3	2.2	23.8	i	-0.3	38.8*
Cc1ccc(CN2CCN(CC(=O)N=Nc3c(O)[nH]c4ccccc34)CC2)cc1	0.2	-0.2	5.4	i	5.7	2.0
CC(=O)c1c(O)cc(O)cc1CC(=O)O	-0.1	.	1.2	i	-2.5	-6.1
CCc1cc(=O)oc2cc(OCC(=O)N3CCC(C(=O)O)CC3)ccc12	0.1	.	-1.5	+	-3.5	-4.3
CCCCn1c(SCC(=O)N2CCC(C)CC2)nc2cc(S(N)(=O)=O)ccc21	2.8	21.5	2.4	i	14.3*	-0.9
O=C(CCC(=O)c1ccc(F)cc1)OC1CCOC1=O (stereo not given)	0.1	.	56.2*	i	4.6	1.5
CN[C@H]1C[C@H]2c3cc(-c4ccc5c(c4)OCO5)ccc3CCN2C[C@H]1[C@H](C)O	.	.	-2.3	.	.	0.2
COc1cc2cc(C(=O)O)[nH]c2c(OC)c1OC	0.1	-0.8	.	+	2.0	.
CN(C)S(=O)(=O)c1ccc(NC(=O)/C=C/c2ccccc2Cl)cc1	0.8	-0.8	-8.4	+	-2.2	-3.4
CCCC(=O)N1CCN(c2ccc(NC(=O)c3cccs3)cc2Cl)CC1	0.5	-1.8	-0.9	i	0.0	-1.5
COc1ccccc1-c1coc2c(CN3CCOCC3)c(O)ccc2c1=O	-0.1	4.2	0.0	+	-0.4	-2.2
O=C(CCN1CCC(c2ccccc2)C1)c1ccccc1 (stereo not given)	-0.4	6.0	58.5*	i	-0.7	-2.2
Cc1cc(Br)cn2c(Cc3ccccc3)c(-c3ccco3)nc12	.	.	32.0	.	.	35.3*
SMILES	Efflux pump mplx	NSD2 inh	NPR1 activator	Rce1 inhib	V-ATPase pH	GC-B act
N=c1c(C(=O)NCc2ccc(F)cc2)cc2c(=O)n3ccccc3nc2n1Cc1cccnc1	-0.2	27.0	6.0	+	6.6	-4.2
CCSCCOC(=O)C1=C(C)NC(=O)NC1c1ccccc1 (stereo not given)	0.0	.	13.5	+	4.1	4.1
O=C(c1ccccc1F)N1CCN(S(=O)(=O)c2ccc3ccccc3c2)CC1	0.0	-0.3	-24.8	i	-2.2	-5.8
S=C(NCc1ccc(Cl)cc1)OC1CCC12CCC(c1ccccc1)CC2 (stereo not given)	.	.	0.6	.	.	2.1
CN1CCN(C(=O)c2ccc(-c3cccs3)s2)CC1	-0.1	1.2	-1.8	+	-23.9	-3.6
COC(=O)c1cc(-c2ccc(F)cc2OCc2ccccc2)c(=O)n2c1CCC2	.	.	-1.6	.	.	3.4
CCOc1ccc(S(=O)(=O)Nc2cc(OC)c(OC)cc2C(=O)O)cc1	0.2	.	1.7	+	2.6	-5.6
O=C(C=Cc1ccc2c(c1)OCO2)c1ccccc1	.	0.5	0.8	.	-0.6	-8.3
C/C(=N/NC(=O)c1cccnc1)c1cccc(O)c1	.	8.7	0.4	.	.	-11.8
CCC1Nc2ncnc(N3CCN(c4ccccc4)CC3)c2N(Cc2ccc(Br)cc2)C1=O (stereo not given)	0.1	.	-8.6	i	-0.7	-9.2
CC(C)(C)c1ccc(Cc2nnc(SCC(=O)Nc3ccccc3F)[nH]c2=O)cc1	.	-1.5	.	.	.	.
O=[N+]([O-])c1cc(S(=O)(=O)N2CCCCCC2)ccc1F	0.0	8.6	8.0	.	0.6	47.8*
O=C(Nc1nc2ccc(Cl)cc2s1)c1cccc(N2C(=O)CCC2=O)c1	0.1	1.3	73.7*	.	-1.4	-4.9
COC(=O)C[C@H]1CC[C@@H]2[C@@H](COc3ccc(NS(=O)(=O)c4ccccc4Cl)cc3C(=O)N2C)O1	.	.	1.8	.	.	-3.9
O=C(CCN1CCC2CCC(C2)C1)c1ccc(F)cc1 (stereo not given)	.	0.5	71.7*	.	7.3	-3.4
C[C@H](NC(=O)c1[nH]cnc1C(=O)Nc1ccccc1)c1ccccc1	0.1	.	-1.6	.	3.8	-1.6
CC1(C(=O)O)CCCN1C(=O)c1cccc(F)c1 (stereo not given)	.	1.4	2.2	.	.	3.8
COCc1c(Br)c(C)[nH]c(=O)c1C#N	0.4	-2.4	-0.6	+	-1.9	-1.7
COc1ccc2nc(NC(=O)c3cccc(N4C(=O)CCC4=O)c3)sc2c1	-0.2	-0.2	53.7*	.	-1.8	0.0
NC(=NCCCCCCN=C(N)/N=C(\N)Nc1ccc(Cl)cc1)/N=C(\N)Nc1ccc(Cl)cc1	0.4	.	1.2	+	-3.2	-10.6
CC(=O)c1c(O)cc(O)c(C(C)=O)c1O	0.3	.	.	+	-1.1	.
COc1ccc(S[C@]2(C(=O)N3CCOCC3)CC(=O)N(c3ccc(OC)cc3)[C@@H]2c2ccc(OC)cc2)cc1	.	.	-7.2	.	.	-7.2
